# Screening data as filed in PubChem.
# ADAM17 inh = inhibitors of human ADAM17. P78536. recombinant ADAM17, EDANS/DABCYL FRET peptide cleavage. inhibition, % at 6.95 µM. actives 0.83% (n = 370,000). AID 720648;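 active = inhibition above the mean of compounds lying between control limits plus 3 SD, set per campaign, cut at about 8.5% in these data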
# NRP1-CendR mod = alters CendR peptide binding to human NRP-1. inhibition, % at 25 µM. FAM-RPARPAR peptide binding to NRP-1, fluorescence polarization. O14786. AID 602438. actives 0.85% (n = 360,000);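 active = inhibition or corrected inhibition above about 18%, plus a signal ratio from 0.5 to 1.5, limit read from the data, passing the limit was not always enough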
# ADAM10 inh = ADAM10 inhibition, QFRET primary screen; O14672; recombinant ADAM10, EDANS/DABCYL FRET peptide cleavage, 3 h; inhibition, % at 7 µM; actives 0.62% (n = 370,000); AID 720582;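 active = inhibition above a per-campaign cutoff equal to the mean of compounds falling between control-based bounds plus 3 SD, cut at about 20% in these data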
# APOBEC3G inh = blocks human APOBEC3G single-stranded DNA deamination | inhibition, % at 20 µM | Q9HC16 | recombinant A3G, ssDNA deamination FAM/TAMRA fluorescence | AID 493012 | actives 0.28% (n = 330,000);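 active = inhibition of at least 40% at 20 µM, with no more than 30% in the related APOBEC3A deaminase screen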
# Target sequence (Q9HC16 whole entry, looked up): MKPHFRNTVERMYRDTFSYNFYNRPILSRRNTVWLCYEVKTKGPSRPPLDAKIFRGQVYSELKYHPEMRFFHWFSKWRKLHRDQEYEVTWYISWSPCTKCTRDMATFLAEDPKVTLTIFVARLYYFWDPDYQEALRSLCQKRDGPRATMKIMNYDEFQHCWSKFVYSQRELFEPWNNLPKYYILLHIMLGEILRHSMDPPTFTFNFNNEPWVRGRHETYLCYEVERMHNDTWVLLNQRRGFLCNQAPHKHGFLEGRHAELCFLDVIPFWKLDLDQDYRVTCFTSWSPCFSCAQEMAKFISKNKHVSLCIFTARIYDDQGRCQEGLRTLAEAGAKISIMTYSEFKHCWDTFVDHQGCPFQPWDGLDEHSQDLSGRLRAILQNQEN
# APOBEC3A inh = inhibitors of human APOBEC3A DNA deaminase | P31941 | recombinant A3A, FAM/TAMRA ssDNA deamination fluorescence | inhibition, % at 20 µM | actives 0.41% (n = 330,000);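 active = at least 40% inhibition at 20 µM here, with at most 30% in a related deaminase screen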
# APOBEC3A confirm = APOBEC3A (human) deaminase inhibition, confirmed | recombinant A3A, ssDNA deaminase UDG fluorescence assay | inhibition, % at 20 µM | shares compounds with APOBEC3A inh | actives 63% (n = 1,400);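 active = inhibition reaching a set limit, 80% of the first screen's cutoff, at 20 µM in any replicate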
# UDG ctr A3A = UDG inhibition in APOBEC3A counter-screen; inhibition, % at 20 µM; shares compounds with APOBEC3A inh; 1,000 tested, under 10 active; UDG counterscreen, FAM/TAMRA uracil oligo fluorescence; call rule not given here
# APOBEC3G confirm = confirmation of human APOBEC3G DNA deaminase inhibitors. shares compounds with APOBEC3G inh. recombinant A3G ssDNA deaminase, UDG/FAM-TAMRA fluorescence. inhibition, % at 20 µM. actives 72% (n = 890);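 active = inhibition reaching a set limit in any replicate at 20 µM, the limit being 80% of the first screen's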
# UDG ctr A3G = inhibits E. coli UDG, flagging false APOBEC3G inhibitors. 710 tested, under 10 active. inhibition, % at 20 µM. shares compounds with APOBEC3G inh. UDG counterscreen, FAM/TAMRA oligo fluorescence;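 active = compounds giving 40% or more inhibition at 20 µM in any one of the three replicates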;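 also: inhibitors lower the FAM signal released by uracil excision and alkaline cleavage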
# Target sequence (P12295 whole entry, looked up): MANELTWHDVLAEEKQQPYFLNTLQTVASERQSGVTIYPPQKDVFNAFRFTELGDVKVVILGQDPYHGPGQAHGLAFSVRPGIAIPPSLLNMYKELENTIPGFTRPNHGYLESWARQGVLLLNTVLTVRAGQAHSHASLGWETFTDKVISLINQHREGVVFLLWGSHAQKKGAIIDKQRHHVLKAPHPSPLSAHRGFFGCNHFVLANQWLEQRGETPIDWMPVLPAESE
# Hits are given with their value; . = inactive; / = not tested or not shown; ! = a repeat was not active. An excerpt weighted towards active compounds, which were near 2.4% of everything screened.
SMILES,ADAM17 inh,NRP1-CendR mod,ADAM10 inh,APOBEC3G inh,APOBEC3A inh,APOBEC3A confirm,UDG ctr A3A,others
COC(=O)C1=C(c2ccc(-c3ccccc3)c(F)c2)C[C@@H]2CC[C@H]1N2C(=O)N1CCC(O)CC1,.,.,.,.,.,/,/,
Cc1nn(CCC#N)c2c1P(=S)(N1CCCC1)OC(c1ccc(F)cc1)=N2 (centres undefined),.,.,.,67,.,/,/,APOBEC3G confirm=67
Cc1ccc(OC(=O)N(C)C[C@H]2OCc3cnnn3CCCC(=O)N([C@@H](C)CO)C[C@@H]2C)cc1,.,/,.,/,/,/,/,
Cc1ccc(N2C(=O)NC(=O)/C(=C\c3cc(C)n(-c4cc(C(=O)O)cc(C(=O)O)c4)c3C)C2=O)cc1,.,.,.,.,54,28,.,
C[N+]1(C)[C@@H]2CC[C@H]1CC(OC(=O)[C@@H](CO)c1ccccc1)C2 (some centres undefined),.,.,.,.,67,87,/,
COc1ccc(-n2c(-c3ccccc3F)nc3ccccc3c2=O)cc1,.,.,.,/,/,/,/,
C[N+]1=C(N)NC2=C3CCCCC3ONC2C1 (centres undefined),.,/,.,/,/,/,/,
COc1ccc(CN2CCNCC2)c(OC)c1OC,.,.,.,.,57!,62,.,
CC[N+](C)(CC)CCCOC(=O)C(O)(c1ccccc1)C1CCCCC1 (centres undefined),.,.,.,.,50,81,.,
COc1ccc(N/N=C/c2c(O)n(-c3ccc(C)c(C)c3)c(=O)[nH]c2=O)cc1,.,.,.,51,.,/,/,APOBEC3G confirm=.;UDG ctr A3G=.
C[N+]12CCC(CC1)C(=C(c1ccccc1)c1ccccc1)C2,.,.,.,.,75,71,.,
O=C(NCCN1CCC2(CC1)C(=O)NCN2c1ccccc1)c1ccc(Cl)cc1,.,/,.,/,/,/,/,
CC1(C)N(O)C2CCCCC2N1O (centres undefined),.,.,.,.,.,/,/,
Cc1ccc(C(=O)C2CN(C)CC2C(=O)c2ccc(C)cc2)cc1 (centres undefined),.,.,.,.,.,/,/,
Cc1ccc(-n2c(O)c(/C=N/Nc3ccccc3)c(=O)[nH]c2=O)cc1C,.,/,.,.,.,/,/,
CNC(=O)OCc1n(C)cc[n+]1C,.,.,.,.,40,82,.,
O=C(O)C1C(C(=O)O)C2(Cl)C(Cl)=C(Cl)C1(Cl)C2(Cl)Cl (centres undefined),.,.,.,.,43,15,.,
c1cncc(C2Nc3cccc4cccc(c34)N2)c1,.,.,.,45,.,/,/,APOBEC3G confirm=64
O=C(c1ccccc1)N1Cc2cc(Br)ccc2-n2nncc2C1,.,/,.,/,/,/,/,
O=C1C=CC(=O)C=C1,.,.,.,82,.,/,/,APOBEC3G confirm=88;UDG ctr A3G=.
Cc1cccc(C)c1-n1nnnc1C(CCc1ccccc1)N1CCC2(CC1)C(=O)NCN2c1ccccc1 (centres undefined),.,.,.,/,/,/,/,
O=C1NC(=O)C(Sc2ccccc2[N+](=O)[O-])C(=O)N1,.,.,.,46,.,/,/,APOBEC3G confirm=63;UDG ctr A3G=.
O=c1[nH]c(=O)n(-c2cccc3ccccc23)c(O)c1/C=N/N1CCCCCC1,.,.,.,68,.,/,/,APOBEC3G confirm=.;UDG ctr A3G=.
CC(C)C(C(=O)NC(C)(C)C)N1C(=O)CN=C(c2ccccc2)c2ccccc21 (centres undefined),.,/,.,/,/,/,/,
C[N+]1(C)C2CCC1CC(OC(=O)c1c[nH]c3ccccc13)C2 (centres undefined),.,.,.,.,72,84,.,
SMILES,ADAM17 inh,NRP1-CendR mod,ADAM10 inh,APOBEC3G inh,APOBEC3A inh,APOBEC3A confirm,UDG ctr A3A,others
O=S(=O)(c1ccc(Cl)cc1)N1Cc2ccc(Br)cc2-n2nncc2C1,.,/,.,/,/,/,/,
COC(=O)C1=C(c2ccc(OC(F)(F)F)cc2)C[C@@H]2CC[C@H]1N2C(=O)NCCOc1ccccc1,.,.,.,.,.,/,/,
O=C(O)c1cccc2nc3ccccc3nc12,.,.,.,72,.,/,/,APOBEC3G confirm=24;UDG ctr A3G=.
COC(=O)C1=C(c2ccc(F)cc2F)C[C@@H]2CC[C@H]1N2C(=O)N1CCC(C)CC1,.,.,.,.,.,/,/,
C=C1[C@@H](C)C2[C@H](Cc3ccccc3)NC(=O)[C@]23[C@H](OC(C)=O)/C=C/[C@@](C)(O)C(=O)[C@@H](C)C/C=C/[C@H]3[C@@H]1O (some centres undefined),.,/,.,/,/,/,/,
O=[N+]([O-])c1cc([As](=O)(O)O)ccc1O,.,.,.,.,83,51,.,
CCOC(=O)C(O)(c1ccc(N=c2ccccn2C)cc1)C(F)(F)F (centres undefined),.,.,.,.,44,32,.,
N#CCC[C@@H]1CC[C@]2(CCCN(Cc3ccccn3)C2)O1,.,/,.,/,/,/,/,
CCOC(=O)C(O)(c1cn(C)c2ccccc12)C(F)(F)F (centres undefined),.,.,.,.,.,/,/,
O=[N+]([O-])c1ccc(O)c([N+](=O)[O-])c1,.,.,.,.,.,/,/,
CC[C@]12CCN(CC3(O)CC3)C(Cc3ccc(O)cc31)C2(C)C,.,/,.,/,/,/,/,
CC[C@]12C=CCN3CCC4(c5cc(Br)c(OC)cc5N(C)C4[C@@](O)(C(=O)OC)[C@@H]1OC(C)=O)C32 (some centres undefined),.,.,.,.,62,70,.,
O=[N+]([O-])c1ccccc1Cl,.,.,.,.,.,/,/,
CCC[N+]12CCC(CC1)C(C(O)(c1ccccc1)c1ccccc1)C2 (centres undefined),.,.,.,.,.,/,/,
CC(NC(=O)OCc1ccccc1)[P+](=O)O (centres undefined),.,/,.,/,/,/,/,
COc1ccc(N/N=C/c2c(O)n(-c3cccc(C)c3)c(=O)[nH]c2=O)cc1,.,.,.,54,.,/,/,APOBEC3G confirm=24;UDG ctr A3G=.
CN1C2CCC1C(C(=O)Oc1ccccc1)C(c1ccc(Cl)cc1)C2 (centres undefined),.,/,.,/,/,/,/,
CC(=O)C1=C(C)OC2=C(C(=O)CCC2)[C@@]12C(=O)N(C)c1ccccc12,.,/,.,/,/,/,/,
C=CCN1C(=O)/C(=C/c2ccc(Br)s2)C(=O)NC1=S,.,.,.,.,46,.,/,
C[N+](C)(C)CCc1ccc(O)cc1,.,.,.,.,65,77,.,
C[C@H]1CC[C@H]2NCCN[C@H]2C1,.,.,.,.,62,.,.,
CCOc1ccc(N=C2SCCCN2C)cc1,.,.,.,.,40,66,.,
CCCC[N+]12CCC(CC1)C(C(O)(c1ccccc1)c1ccccc1)C2 (centres undefined),.,.,.,.,41,64,.,
C[N+]1(C)CCc2cc3c(cc2[C@H]1[C@@H]1OC(=O)c2c1ccc1c2OCO1)OCO3,.,.,.,.,46!,80,.,
